Among the test systems are BT-549 breast; MDA-MB-435 melanoma; SW-620 colon; MCF7 breast; HCT-116 colon; HCC-2998 colon; KM12 colon.
Common to all, as to experiment: NCI-60 one-dose screen, 48 h (100 = growth as untreated, 0 = no growth, -100 = all killed)
Conditions in all cases: 10 µM unless noted

We go through 19 compounds from PubChem BioAssay (NCI).

The panel holds about 83,000 compounds, 20% with a hit somewhere; the sample as a whole holds those more often.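 Single-dose data. Exposure time 48 hours. Values below 10 considered active.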 Unmarked numbers belong to inactive results. Activity calls are given as the source filed them.

As for `O=C1NN(c2ccccc2)C(c2ccc3c(c2)OCO3)N2CCC[C@@H]12` (stereo partly drawn), the growth is 114% in the test on BT-549 breast; 105% in the test with MDA-MB-435 melanoma; 105% in the test with SW-620 colon; 87.5% in the test on MCF7 breast; 94.3% in the test with HCT-116 colon; 82.2% in the test with HCC-2998 colon.
`COc1ccc(-c2cn(-c3ccc(Cl)cc3)c(=S)[nH]2)cc1OC`: the growth with BT-549 breast was 78.6%; in the test on MDA-MB-435 melanoma, 86.1%; with SW-620 colon it was 114%; with MCF7 breast it was 72.2%; in the test with HCT-116 colon it was 32.2%; in the test on HCC-2998 colon it was 79.2%.
Consider `O=S(=O)(Nc1nccs1)c1ccc(Nc2nc(-c3ccncc3)cs2)cc1`, for which the growth in the test on BT-549 breast is 125%; in the test on MDA-MB-435 melanoma, 112%; in the test with SW-620 colon, 98.1%; in the test on MCF7 breast, 94.3%; in the test on HCT-116 colon, 93.8%; in the test with HCC-2998 colon, 120%.
Regarding `COc1ccc2cc(/C=C3\N=C(c4cc(OC)c(OC)c(OC)c4)OC3=O)c(OC)nc2c1`, the growth in the test on BT-549 breast is 104%; with MDA-MB-435 melanoma it was 106%; with SW-620 colon, 100%; in the test on MCF7 breast, 99.8%; in the test with HCT-116 colon, 97.9%; in the test on HCC-2998 colon it was 102%.
On to `Oc1ccc(CNNc2ccnc3c(O)cccc23)c2cccnc12`, for which the growth with BT-549 breast was 37.1%; with MDA-MB-435 melanoma, 38.1%; with SW-620 colon, 27.9%; in the test with MCF7 breast it was 11.2%; in the test with HCT-116 colon, 27.3%; in the test on HCC-2998 colon, 35.7%.
Turning to `COc1cc(N=Nc2cc(S(=O)(=O)O)cc3cc(S(=O)(=O)O)cc(O)c23)c(C)cc1N=Nc1c(S(=O)(=O)O)cc2cc(Nc3ccccc3)ccc2c1O`, the growth with BT-549 breast is 103%; with MDA-MB-435 melanoma it was 109%; with SW-620 colon it was 108%; with MCF7 breast, 103%; in the test on HCT-116 colon it was 98.4%; in the test with HCC-2998 colon it was 105%. Further, the growth in the test on KM12 colon was 102%.
For `CCOC(=O)c1c(C)nc2c(c1N)/C(=C/c1ccccn1)C(=O)N2Cc1ccccc1`, the growth with BT-549 breast is 15.9%; with MDA-MB-435 melanoma, 11.2%; with SW-620 colon, 1.97% (active); with MCF7 breast, 2.76% (active); in the test with HCT-116 colon, -21.8% (active); with HCC-2998 colon, 11.2%.
In the case of `CNc1cccc2c1C(=O)c1cccc(N)c1C2=O`, the growth in the test with BT-549 breast was 30.8%; with MDA-MB-435 melanoma, 36.1%; in the test with SW-620 colon, 63.1%; in the test on MCF7 breast, 25%; with HCT-116 colon it was 31.5%; with HCC-2998 colon, 93.9%. In addition, in the test on KM12 colon, the growth is 35.8%.
Take `O=C1NC(c2ccc(F)cc2)N=C2C(c3ccccc3)=NOC12` (stereo not drawn): the growth is 106% with BT-549 breast; 106% in the test with MDA-MB-435 melanoma; 106% in the test on SW-620 colon; 101% in the test with MCF7 breast; 103% in the test with HCT-116 colon; 101% in the test on HCC-2998 colon.
As to `Cc1cc(Cl)cc(CN(Cc2ccccc2)Cc2c(O)ccc3ccccc23)c1O`, the growth in the test with BT-549 breast was 99%; with MDA-MB-435 melanoma, 112%; in the test with SW-620 colon, 105%; with MCF7 breast, 85%; with HCT-116 colon, 111%; in the test with HCC-2998 colon, 91.5%.
For `C=C1C(=O)O[C@H]2[C@H]1CC/C(C=Nc1c(N)cc(C(F)(F)F)cc1Br)=C\CC[C@@]1(C)O[C@@H]21`, the growth in the test with BT-549 breast was -22.6% (active); with MDA-MB-435 melanoma, 4.47% (active); in the test with SW-620 colon, -63.1% (active); in the test with MCF7 breast, -2.09% (active); with HCT-116 colon, -80.6% (active); in the test on HCC-2998 colon, 34.2%. Moreover, the growth with KM12 colon is 30%.
Regarding `Cc1cc(C)c2nc(Nc3nc(C)c(C)c(=O)[nH]3)nc(C)c2c1`, the growth was 9.69% (active) with BT-549 breast; 15.7% in the test with MDA-MB-435 melanoma; 9.96% (active) in the test on SW-620 colon; 3.09% (active) in the test with MCF7 breast; 3.76% (active) in the test on HCT-116 colon; 21.9% with HCC-2998 colon.
On to `C=CCn1c(CN2CCN(c3cc4c(cc3F)c(=O)c(C(=O)O)cn4C3CC3)CC2)n[nH]c1=S`, for which the growth with BT-549 breast is 105%; in the test on MDA-MB-435 melanoma it was 102%; in the test with SW-620 colon it was 105%; in the test with MCF7 breast, 95.7%; in the test with HCT-116 colon, 105%; in the test on HCC-2998 colon, 107%.
Consider `COc1ccc(C2N(c3cc(OC)c(OC)c(OC)c3)C(=O)C2(F)F)cc1F` (stereo not drawn), for which the growth in the test on BT-549 breast is 35%; in the test with MDA-MB-435 melanoma it was 12.9%; in the test with SW-620 colon, 21.2%; in the test with MCF7 breast, 15.1%; in the test on HCT-116 colon it was 5.76% (active); in the test on HCC-2998 colon it was 84.2%.
In the case of `NC(=O)CN1C(=O)c2ccccc2C1=O`, the growth in the test on BT-549 breast is 86.6%; in the test on MDA-MB-435 melanoma, 106%; in the test with SW-620 colon it was 103%; in the test on MCF7 breast, 95.3%; with HCT-116 colon, 102%; in the test with HCC-2998 colon, 103%.
As to `O=C1CCC23OC(c4ccccc4N12)C(O)C(O)C3O` (stereo not drawn), the growth is 111% with BT-549 breast; 110% in the test with MDA-MB-435 melanoma; 103% in the test with SW-620 colon; 100% in the test on MCF7 breast; 84.9% in the test with HCT-116 colon; 94.5% in the test with HCC-2998 colon.
Turning to `CC(=O)Nc1nc2c(c(N)c1C#N)C(c1cccc(Cl)c1)C1=C(CCCC1=O)N2c1sc2c(c1C#N)CCCC2` (stereo not drawn), the growth in the test on BT-549 breast is 45.9%; in the test with MDA-MB-435 melanoma, 65.5%; in the test with SW-620 colon, 80.3%; with MCF7 breast, 20.7%; in the test on HCT-116 colon it was 33.3%; in the test with HCC-2998 colon, 45.7%.
For `CN1CCN(/C=C2\CC(C(=O)NCc3ccc(Cl)cc3Cl)NC2=O)CC1` (stereo not drawn), the growth was 136% in the test with BT-549 breast; 119% in the test with MDA-MB-435 melanoma; 98% in the test on SW-620 colon; 103% in the test on MCF7 breast; 110% in the test with HCT-116 colon; 101% with HCC-2998 colon.
Regarding `O=c1[nH]nc(-c2ccc(Br)cc2)c2sc(NC(=S)Nc3ccc(Cl)cc3)nc12`, the growth in the test on BT-549 breast is 92.6%; in the test on MDA-MB-435 melanoma, 104%; with SW-620 colon it was 96.7%; in the test with MCF7 breast, 79.7%; with HCT-116 colon, 96.8%; with HCC-2998 colon, 97.6%. In the test on KM12 colon, the growth was 99.3%.
